Measurements reported in the supplement of paper PMC11732987, “Enantioselective OTUD7B fragment discovery through chemoproteomics screening and high-throughput optimisation” (Communications Chemistry, 2025).

Assays:
Assay in all cases: log2 ratio of Biotin-Ahx-Ub-VS probe labelling (fragment/DMSO); higher = less target engagement (more negative = stronger competition), active = hit call of the paper (q ≤ 0.05, log2 ratio ≤ -1)
Details in all cases: compound concentration: 200 uM; treatment time: 3 h
[1] = target: USP34 (UniProt Q70CQ2)
Method in brief: (§1)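 Triplicate samples of HEK293T lysate, 495 µg each, received fragment at 200 µM or vehicle for 3 h, followed by Biotin-Ahx-Ub-VS (0.5 µM final) for 1 h. After NeutrAvidin enrichment of labelled DUBs and LysC/trypsin digestion, peptides were run by diaPASEF LC-MS/MS. The values are average log2 fragment/vehicle ratios from global-median-normalised Spectronaut label-free quantities, tested by unpaired t-test on proteins having ≥2 unique peptides.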

[2] = target: T1, USP36 (UniProt Q9P275)
T1 sequence (whole entry): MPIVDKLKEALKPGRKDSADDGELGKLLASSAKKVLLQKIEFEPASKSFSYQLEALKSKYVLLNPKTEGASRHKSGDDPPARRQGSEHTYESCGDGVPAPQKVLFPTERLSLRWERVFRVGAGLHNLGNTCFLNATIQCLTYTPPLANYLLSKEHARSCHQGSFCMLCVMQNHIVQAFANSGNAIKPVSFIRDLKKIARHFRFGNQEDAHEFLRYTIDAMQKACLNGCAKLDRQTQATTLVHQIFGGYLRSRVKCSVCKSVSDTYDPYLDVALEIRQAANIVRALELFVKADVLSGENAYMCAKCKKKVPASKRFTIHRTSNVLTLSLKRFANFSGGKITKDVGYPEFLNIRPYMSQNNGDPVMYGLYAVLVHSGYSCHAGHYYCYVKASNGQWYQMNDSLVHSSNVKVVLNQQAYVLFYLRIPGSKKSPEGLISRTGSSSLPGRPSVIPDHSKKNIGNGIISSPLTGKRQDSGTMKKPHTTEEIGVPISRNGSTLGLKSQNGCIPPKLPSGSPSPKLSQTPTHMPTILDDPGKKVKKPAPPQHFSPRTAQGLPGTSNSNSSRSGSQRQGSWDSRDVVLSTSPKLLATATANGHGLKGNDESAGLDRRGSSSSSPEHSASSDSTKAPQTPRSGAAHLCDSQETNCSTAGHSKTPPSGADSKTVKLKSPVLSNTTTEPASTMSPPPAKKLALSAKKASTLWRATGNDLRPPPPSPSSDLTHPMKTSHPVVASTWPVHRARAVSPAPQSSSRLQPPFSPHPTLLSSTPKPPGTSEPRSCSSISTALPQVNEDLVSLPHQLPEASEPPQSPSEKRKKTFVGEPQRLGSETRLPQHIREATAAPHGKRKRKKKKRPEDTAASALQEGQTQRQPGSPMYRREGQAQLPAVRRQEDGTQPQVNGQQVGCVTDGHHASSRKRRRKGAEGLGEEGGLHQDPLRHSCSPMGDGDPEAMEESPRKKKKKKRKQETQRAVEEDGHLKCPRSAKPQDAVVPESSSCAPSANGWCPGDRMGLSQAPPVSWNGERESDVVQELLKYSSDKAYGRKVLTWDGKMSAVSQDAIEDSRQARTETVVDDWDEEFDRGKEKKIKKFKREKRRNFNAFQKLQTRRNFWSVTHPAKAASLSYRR
Method in brief: as §1

[3] = target: T2, USP38 (UniProt Q8NB14)
T2 sequence (whole entry): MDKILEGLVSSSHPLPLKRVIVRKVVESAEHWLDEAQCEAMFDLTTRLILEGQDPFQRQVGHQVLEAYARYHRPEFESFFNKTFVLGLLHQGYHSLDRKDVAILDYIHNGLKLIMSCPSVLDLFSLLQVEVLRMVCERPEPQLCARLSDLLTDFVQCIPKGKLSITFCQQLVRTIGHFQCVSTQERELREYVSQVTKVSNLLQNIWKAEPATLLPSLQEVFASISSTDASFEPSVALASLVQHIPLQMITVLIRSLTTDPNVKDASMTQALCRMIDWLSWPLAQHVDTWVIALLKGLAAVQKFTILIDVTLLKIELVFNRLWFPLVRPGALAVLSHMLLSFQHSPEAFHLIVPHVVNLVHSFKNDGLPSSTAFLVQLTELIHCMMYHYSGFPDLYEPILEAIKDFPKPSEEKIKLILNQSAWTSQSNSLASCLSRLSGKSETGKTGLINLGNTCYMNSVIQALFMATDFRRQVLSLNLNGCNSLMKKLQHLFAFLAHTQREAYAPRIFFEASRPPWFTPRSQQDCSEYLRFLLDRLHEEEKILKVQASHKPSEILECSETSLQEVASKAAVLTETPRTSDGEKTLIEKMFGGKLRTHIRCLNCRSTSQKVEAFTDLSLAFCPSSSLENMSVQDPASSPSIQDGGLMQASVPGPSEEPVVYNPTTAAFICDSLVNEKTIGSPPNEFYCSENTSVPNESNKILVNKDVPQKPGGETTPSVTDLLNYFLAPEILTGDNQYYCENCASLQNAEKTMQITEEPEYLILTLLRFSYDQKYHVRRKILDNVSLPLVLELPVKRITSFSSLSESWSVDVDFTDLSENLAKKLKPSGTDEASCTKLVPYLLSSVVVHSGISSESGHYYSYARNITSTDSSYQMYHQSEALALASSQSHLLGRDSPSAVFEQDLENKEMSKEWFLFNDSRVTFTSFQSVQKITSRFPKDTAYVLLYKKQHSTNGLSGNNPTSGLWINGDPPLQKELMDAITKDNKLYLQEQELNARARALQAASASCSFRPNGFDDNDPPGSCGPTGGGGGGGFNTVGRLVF
Method in brief: as §1

[4] = target: T3, USP39 (UniProt Q53GS9)
T3 sequence (whole entry): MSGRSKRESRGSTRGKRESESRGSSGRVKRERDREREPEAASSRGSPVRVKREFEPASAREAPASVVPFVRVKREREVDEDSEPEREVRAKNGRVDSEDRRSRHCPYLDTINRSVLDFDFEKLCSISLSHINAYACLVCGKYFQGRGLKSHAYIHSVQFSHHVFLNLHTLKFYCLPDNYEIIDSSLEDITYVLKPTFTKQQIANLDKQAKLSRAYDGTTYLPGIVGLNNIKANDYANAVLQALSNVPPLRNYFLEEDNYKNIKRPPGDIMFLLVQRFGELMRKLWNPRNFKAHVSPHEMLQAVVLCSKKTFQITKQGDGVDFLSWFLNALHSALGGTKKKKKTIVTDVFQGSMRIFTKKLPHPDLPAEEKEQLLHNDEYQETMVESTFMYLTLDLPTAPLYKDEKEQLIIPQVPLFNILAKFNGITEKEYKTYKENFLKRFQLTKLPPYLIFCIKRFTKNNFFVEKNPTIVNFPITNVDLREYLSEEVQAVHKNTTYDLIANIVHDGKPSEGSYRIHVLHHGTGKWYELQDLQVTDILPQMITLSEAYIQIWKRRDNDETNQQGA
Method in brief: as §1

[5] = target: T4, USP4 (UniProt Q13107)
T4 sequence (whole entry): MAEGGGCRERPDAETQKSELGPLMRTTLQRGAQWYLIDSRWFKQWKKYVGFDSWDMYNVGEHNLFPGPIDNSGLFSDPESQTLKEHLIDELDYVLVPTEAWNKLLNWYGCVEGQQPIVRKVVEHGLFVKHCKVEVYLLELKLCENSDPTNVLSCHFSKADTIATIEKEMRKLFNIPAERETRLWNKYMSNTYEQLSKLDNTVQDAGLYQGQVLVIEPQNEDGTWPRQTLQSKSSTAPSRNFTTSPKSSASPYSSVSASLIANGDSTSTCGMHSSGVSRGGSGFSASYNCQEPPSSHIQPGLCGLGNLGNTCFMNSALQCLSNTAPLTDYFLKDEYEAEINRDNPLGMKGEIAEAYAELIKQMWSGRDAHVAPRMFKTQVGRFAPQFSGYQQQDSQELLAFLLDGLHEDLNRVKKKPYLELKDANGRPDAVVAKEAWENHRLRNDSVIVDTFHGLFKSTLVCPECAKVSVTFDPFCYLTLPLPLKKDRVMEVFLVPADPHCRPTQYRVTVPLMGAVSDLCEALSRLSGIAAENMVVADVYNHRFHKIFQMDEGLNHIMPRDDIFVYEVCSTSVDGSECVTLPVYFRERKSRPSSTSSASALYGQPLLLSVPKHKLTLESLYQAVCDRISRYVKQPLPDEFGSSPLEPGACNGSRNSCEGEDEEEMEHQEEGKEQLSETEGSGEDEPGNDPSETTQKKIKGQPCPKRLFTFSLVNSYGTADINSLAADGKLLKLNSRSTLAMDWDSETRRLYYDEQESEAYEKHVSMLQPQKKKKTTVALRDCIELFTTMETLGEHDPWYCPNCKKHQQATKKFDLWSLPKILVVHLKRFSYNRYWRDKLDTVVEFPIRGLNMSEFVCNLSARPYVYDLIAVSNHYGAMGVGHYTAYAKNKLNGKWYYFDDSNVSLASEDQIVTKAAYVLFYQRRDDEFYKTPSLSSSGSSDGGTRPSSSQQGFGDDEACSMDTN
Method in brief: as §1

Measured: log2 ratio of Biotin-Ahx-Ub-VS probe labelling

Sequence of USP34 (Q70CQ2 whole entry, the tested form may be a part): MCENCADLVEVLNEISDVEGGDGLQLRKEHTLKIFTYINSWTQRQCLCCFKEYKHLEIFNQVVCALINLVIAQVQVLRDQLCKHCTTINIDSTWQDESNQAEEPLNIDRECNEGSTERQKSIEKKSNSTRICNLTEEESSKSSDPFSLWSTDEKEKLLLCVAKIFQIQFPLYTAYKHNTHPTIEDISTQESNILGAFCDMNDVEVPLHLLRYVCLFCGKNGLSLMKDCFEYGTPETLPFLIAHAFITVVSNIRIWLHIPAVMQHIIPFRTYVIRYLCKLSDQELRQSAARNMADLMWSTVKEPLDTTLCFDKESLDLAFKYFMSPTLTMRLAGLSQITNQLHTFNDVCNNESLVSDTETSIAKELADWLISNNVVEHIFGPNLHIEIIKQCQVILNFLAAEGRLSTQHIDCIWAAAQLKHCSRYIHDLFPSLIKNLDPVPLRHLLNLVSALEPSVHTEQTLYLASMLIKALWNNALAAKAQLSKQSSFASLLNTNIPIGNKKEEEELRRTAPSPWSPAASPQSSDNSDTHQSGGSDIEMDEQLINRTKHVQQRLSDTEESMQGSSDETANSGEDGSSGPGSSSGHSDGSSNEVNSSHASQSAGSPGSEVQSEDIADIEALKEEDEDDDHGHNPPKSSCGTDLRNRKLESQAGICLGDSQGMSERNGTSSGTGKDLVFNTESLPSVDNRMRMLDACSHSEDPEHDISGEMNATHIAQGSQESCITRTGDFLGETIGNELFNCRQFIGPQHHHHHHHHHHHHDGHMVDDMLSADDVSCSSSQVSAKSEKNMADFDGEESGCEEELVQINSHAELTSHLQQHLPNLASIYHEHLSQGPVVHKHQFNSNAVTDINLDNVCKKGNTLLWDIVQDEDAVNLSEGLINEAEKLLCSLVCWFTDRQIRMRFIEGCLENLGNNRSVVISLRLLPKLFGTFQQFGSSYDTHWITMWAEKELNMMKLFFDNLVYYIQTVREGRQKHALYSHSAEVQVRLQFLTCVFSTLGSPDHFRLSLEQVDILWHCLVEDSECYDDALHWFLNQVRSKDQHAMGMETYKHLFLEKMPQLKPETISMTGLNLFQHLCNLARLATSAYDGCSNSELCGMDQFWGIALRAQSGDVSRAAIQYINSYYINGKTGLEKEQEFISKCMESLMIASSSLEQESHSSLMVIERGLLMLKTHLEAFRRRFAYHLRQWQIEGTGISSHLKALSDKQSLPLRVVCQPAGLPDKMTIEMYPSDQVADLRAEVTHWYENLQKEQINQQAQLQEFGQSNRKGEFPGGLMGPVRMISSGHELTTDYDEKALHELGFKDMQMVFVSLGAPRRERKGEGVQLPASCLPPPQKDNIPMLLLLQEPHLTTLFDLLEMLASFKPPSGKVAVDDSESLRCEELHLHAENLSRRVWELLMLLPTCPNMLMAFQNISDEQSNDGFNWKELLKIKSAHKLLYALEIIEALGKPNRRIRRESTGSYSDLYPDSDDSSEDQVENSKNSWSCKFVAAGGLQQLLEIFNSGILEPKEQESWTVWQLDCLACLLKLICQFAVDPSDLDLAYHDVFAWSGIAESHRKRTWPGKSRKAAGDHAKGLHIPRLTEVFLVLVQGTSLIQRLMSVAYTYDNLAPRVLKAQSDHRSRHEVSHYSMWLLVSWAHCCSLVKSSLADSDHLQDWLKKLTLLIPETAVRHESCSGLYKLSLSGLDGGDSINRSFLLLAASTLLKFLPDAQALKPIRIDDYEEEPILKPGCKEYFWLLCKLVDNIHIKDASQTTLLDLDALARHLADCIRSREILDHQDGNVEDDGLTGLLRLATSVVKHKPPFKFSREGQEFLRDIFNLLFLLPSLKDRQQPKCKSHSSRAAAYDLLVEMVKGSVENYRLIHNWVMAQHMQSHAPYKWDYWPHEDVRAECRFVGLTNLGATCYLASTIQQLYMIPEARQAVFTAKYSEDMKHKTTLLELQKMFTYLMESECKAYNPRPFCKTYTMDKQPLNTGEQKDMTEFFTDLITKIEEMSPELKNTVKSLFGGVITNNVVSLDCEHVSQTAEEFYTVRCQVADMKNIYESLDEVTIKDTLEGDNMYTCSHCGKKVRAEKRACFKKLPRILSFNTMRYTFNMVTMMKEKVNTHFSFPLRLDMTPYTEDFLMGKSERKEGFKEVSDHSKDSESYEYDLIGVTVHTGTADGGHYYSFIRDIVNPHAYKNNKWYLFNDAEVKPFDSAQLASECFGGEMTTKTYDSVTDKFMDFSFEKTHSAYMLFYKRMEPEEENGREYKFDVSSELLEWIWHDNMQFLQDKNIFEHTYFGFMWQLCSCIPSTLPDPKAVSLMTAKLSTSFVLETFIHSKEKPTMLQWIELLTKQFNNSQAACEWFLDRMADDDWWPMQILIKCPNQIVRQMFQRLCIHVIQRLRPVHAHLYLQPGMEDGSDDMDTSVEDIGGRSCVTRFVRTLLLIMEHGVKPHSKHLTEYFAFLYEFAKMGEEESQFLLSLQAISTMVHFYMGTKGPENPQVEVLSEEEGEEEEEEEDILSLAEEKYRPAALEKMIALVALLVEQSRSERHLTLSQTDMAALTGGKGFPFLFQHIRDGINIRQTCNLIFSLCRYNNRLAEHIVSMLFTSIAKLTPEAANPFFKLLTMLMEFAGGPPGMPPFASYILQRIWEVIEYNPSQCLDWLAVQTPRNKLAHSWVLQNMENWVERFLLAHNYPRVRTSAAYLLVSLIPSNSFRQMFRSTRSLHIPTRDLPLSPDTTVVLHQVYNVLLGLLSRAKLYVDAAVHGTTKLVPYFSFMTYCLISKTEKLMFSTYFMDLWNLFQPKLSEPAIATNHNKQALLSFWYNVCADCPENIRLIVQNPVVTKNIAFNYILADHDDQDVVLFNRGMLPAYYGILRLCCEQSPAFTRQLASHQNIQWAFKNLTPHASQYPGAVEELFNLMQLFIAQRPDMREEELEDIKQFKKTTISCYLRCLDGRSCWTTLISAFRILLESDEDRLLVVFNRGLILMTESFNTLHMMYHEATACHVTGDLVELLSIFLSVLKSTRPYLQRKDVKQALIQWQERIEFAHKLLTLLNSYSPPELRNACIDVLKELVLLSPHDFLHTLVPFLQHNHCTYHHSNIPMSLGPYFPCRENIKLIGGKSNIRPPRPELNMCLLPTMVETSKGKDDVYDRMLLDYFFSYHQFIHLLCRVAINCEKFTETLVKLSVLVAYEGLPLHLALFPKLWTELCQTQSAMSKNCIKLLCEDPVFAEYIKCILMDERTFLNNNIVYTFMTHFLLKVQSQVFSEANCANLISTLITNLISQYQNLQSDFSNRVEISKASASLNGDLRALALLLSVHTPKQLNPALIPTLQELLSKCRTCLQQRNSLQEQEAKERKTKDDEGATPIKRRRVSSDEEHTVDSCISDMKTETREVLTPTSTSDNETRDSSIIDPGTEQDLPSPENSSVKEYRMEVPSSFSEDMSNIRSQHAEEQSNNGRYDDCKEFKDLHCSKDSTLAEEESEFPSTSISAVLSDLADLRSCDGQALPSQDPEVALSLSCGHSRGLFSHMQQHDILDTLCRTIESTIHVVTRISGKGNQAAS

CC1CN(c2ccc(NC(=O)CCl)cc2)CC(C)O1 (stereo not given)
inactive: [1] -0.087 | [2] -0.162 | [3] 0.0369 | [4] 0.216 | [5] -0.104
